{
  "source": "PubChem BioAssay (NCATS)",
  "note": "Records with an inconclusive call do not appear. Activity calls are given as the source filed them. Calls follow the shape of the dose curve; as a rule, active = well fitted cell-killing curve with a large enough effect; inconclusive = small, poorly fitted or top-dose-only effect; inactive = no such curve, though single readings can be large or run the other way. Potency is read from the fitted curve at half-maximal effect.",
  "data": [
    {"assay": "qHTS of pediatric cancer cell lines to identify multiple opportunities for drug repurposing: Primary screen for NB-EBc1 cells (AID 1347095)", "details": "NB-EBc1 neuroblastoma viability, CellTiter-Glo luminescence, 48 h; series mostly up to 46 µM; activity change, negative = cytotoxic: at the top concentration", "text": "Drug repurposing or repositioning has been offered as a strategy for drug development in oncology programs. This approach has special potential for childhood cancers and other rare or orphan diseases, where the expected return on new drug development has been a disincentive to pharmaceuticals. […] In this project we exploit the poly-pharmacology of drugs to discover new indications via phenotypic screening of a panel of 19 well-characterized cell lines derived from solid tumors seen in children and adolescents. The goal is to identify approved drugs with previously unrecognized anticancer properties that has the potential to reveal new mechanisms and biological processes involved in carcinogenesis or drug resistance. We employed a titration-based paradigm (quantitative high-throughput screening or qHTS), where all compounds were tested at multiple concentrations for their effect on cell viability. Concentration-response curves (CRCs) were derived directly from the primary screen, and both potency and efficacy values were used to identify compounds with robust bioactivity profiles. We screened the NIH Chemical Genomics Center (NCGC) Pharmaceutical Collection (NPC) and Mechanism Interrogation Plate (MIPE) small molecule collections of approved and investigational compounds against these cell lines; and measured metabolically active cells after 48 hours of compound treatment as a proxy for cell viability. […] Assay Submitter: Nathalia J. Martinez, National Center for Advancing Translational Sciences, National Institutes of Health, Rockville, MD, USA; email: natalia.martinez@nih.gov Shen, M et al. Quantitative high-throughput phenotypic screening of pediatric cancer cell lines identifies multiple opportunities for drug repurposing. Oncotarget 2017 Dec 19;9(4):4758-4772. PMID 29435139.\nThe cells were obtained from University of North Carolina (UNC), Pediatric Preclinical Testing Program (PPT), and Coriell Institute (CI). qHTS cell viability assay: Cells were assayed in growth media at a density of 500-1,000 cells/well. Five microliters of cells were dispensed into 1,536-well, white, solid-bottom, TC-treated plates (Greiner Bio One) using a multidrop dispenser and incubated at 37 degrees C, 5% CO2, under a humidified atmosphere for 5 hours. Twenty-three nanoliters of compounds and controls (neutral control DMSO or positive control bortezomib at final concentration of 2.3 µM) were subsequently transferred by Kalypsys pintool. For primary screens, the MIPE collection was tested at 11-point dilutions (final concentrations range from 0.78 nM to 46 µM) and the NPC collection at 8-point dilutions (final concentrations range from 0.59 nM to 46 µM). Compounds tested in follow-up screens were assayed at 11-point dilutions. Cells were incubated for 48 hours, followed by addition of 3 µL of CellTiter-Glo (Promega). After a 15 min incubation at room temperature, samples were analyzed for luminescence intensity using a ViewLux High-throughput CCD imager equipped with clear filters.", "values": [
      {"smiles": "CCCN1CCC[C@@H]2Cc3nc(N)ncc3C[C@H]21", "activity change, negative = cytotoxic": "2.7% (inactive)"},
      {"smiles": "C=CCN1CC[C@]23c4c5ccc(O)c4O[C@H]2C(=O)CC[C@@]3(O)[C@H]1C5", "activity change, negative = cytotoxic": "16.3% (inactive)"},
      {"smiles": "NCCc1cc(O)c(O)cc1O", "activity change, negative = cytotoxic": "10.9% (inactive)"},
      {"smiles": "Cc1ccc(S(=O)(=O)N[C@@H](CCCCN)C(=O)CCl)cc1", "activity change, negative = cytotoxic": "9.79% (inactive)"},
      {"smiles": "CC(=O)Nc1cc([As](=O)(O)O)ccc1O", "activity change, negative = cytotoxic": "16.7% (inactive)"},
      {"smiles": "COc1ccc(C(=O)c2c(C)n(CCN3CCOCC3)c3ccccc23)cc1", "activity change, negative = cytotoxic": "28% (inactive)"},
      {"smiles": "Oc1ccccc1-c1ccccc1", "activity change, negative = cytotoxic": "4.51% (inactive)"},
      {"smiles": "CCC(=O)C(CC(C)N(C)C)(c1ccccc1)c1ccccc1", "note": "(stereo not given)", "activity change, negative = cytotoxic": "-9.08% [at 92.7 µM] (inactive)"},
      {"smiles": "COC[C@@H](NC(C)=O)C(=O)NCc1ccccc1", "activity change, negative = cytotoxic": "13.4% (inactive)"},
      {"smiles": "CC(C)NCC(O)c1ccccc1Cl", "note": "(stereo not given)", "activity change, negative = cytotoxic": "17% (inactive)"},
      {"smiles": "CCOC(=O)C1(c2ccccc2)CCN(CCC(C#N)(c2ccccc2)c2ccccc2)CC1", "Potency": "18.8 µM (active)"},
      {"smiles": "Clc1ccc(CCC(Cn2ccnc2)Sc2c(Cl)cccc2Cl)cc1", "note": "(stereo not given)", "Potency": "21.1 µM (active)"},
      {"smiles": "C=C1CC[C@@]2(O)[C@H]3Cc4ccc(O)c5c4[C@@]2(CCN3CC2CC2)[C@H]1O5", "activity change, negative = cytotoxic": "-1.05% (inactive)"},
      {"smiles": "CC[C@@H](CO)NC(=O)[C@@H]1C=C2c3cccc4c3c(cn4C)C[C@H]2N(C)C1", "activity change, negative = cytotoxic": "4.06% (inactive)"},
      {"smiles": "CC(C)=CC1C(C(=O)OCc2cccc(Oc3ccccc3)c2)C1(C)C", "note": "(stereo not given)", "activity change, negative = cytotoxic": "6.65% (inactive)"},
      {"smiles": "C#CCN(C)[C@H](C)Cc1ccccc1", "Potency": "inactive"},
      {"smiles": "NP(N)(=O)NC(=O)c1ccc(F)cc1", "activity change, negative = cytotoxic": "23.7% (inactive)"},
      {"smiles": "C#CCOC(C(=O)OCCN(C)C)(c1ccccc1)c1ccccc1", "activity change, negative = cytotoxic": "14.8% (inactive)"},
      {"smiles": "Oc1cc(Cl)ccc1Oc1ccc(Cl)cc1Cl", "Potency": "4.95 µM (active)"},
      {"smiles": "CCCC1CCCCN1", "note": "(stereo not given)", "activity change, negative = cytotoxic": "8.23% (inactive)"},
      {"smiles": "O=P1(NCCCl)OCCCN1CCCl", "note": "(stereo not given)", "activity change, negative = cytotoxic": "14.7% (inactive)"},
      {"smiles": "O=C1CC[C@@]2(O)[C@H]3Cc4ccc(O)c5c4[C@@]2(CCN3CC2CC2)[C@H]1O5", "Potency": "inactive"},
      {"smiles": "C[C@]12CCC(=O)C(O)=C1CC[C@@H]1[C@@H]2CC[C@]2(C)C(=O)CC[C@@H]12", "activity change, negative = cytotoxic": "7.51% (inactive)"},
      {"smiles": "CCN(CC)CCOC(=O)C(O)(c1ccccc1)c1ccccc1", "activity change, negative = cytotoxic": "6.36% (inactive)"},
      {"smiles": "COc1ccccc1N1CCNCC1", "activity change, negative = cytotoxic": "8.03% (inactive)"},
      {"smiles": "OCCOc1ccccc1", "activity change, negative = cytotoxic": "23.2% (inactive)"},
      {"smiles": "N[C@@H]1C[C@H]1c1ccccc1", "activity change, negative = cytotoxic": "21.6% (inactive)"},
      {"smiles": "c1ccc2c(c1)Nc1ccccc1S2", "Potency": "inactive"},
      {"smiles": "C[C@@H]1[C@@H](CC(C[C@H]2O[C@@H]3O[C@]4(C)CC[C@@H]5[C@H](C)CC[C@@H]([C@H]2C)[C@@]35OO4)C[S+](=O)([O-])c2ccc(COC(=O)N(C)C)cc2)O[C@@H]2O[C@]3(C)CC[C@H]4[C@H](C)CC[C@@H]1[C@@]24OO3", "note": "(stereo not given in full)", "Potency": "0.418 µM (active)"},
      {"smiles": "Cc1cccc(C)c1NC(=O)CN1CCCC1=O", "Potency": "inactive"},
      {"smiles": "CC(C)=CCOc1c2occc2cc2ccc(=O)oc12", "activity change, negative = cytotoxic": "14.1% (inactive)"},
      {"smiles": "FC(F)(F)c1cccc(C2=CCN(CCc3ccc4ccccc4c3)CC2)c1", "activity change, negative = cytotoxic": "-3.81% (inactive)"},
      {"smiles": "CC(=O)[C@H]1CC[C@H]2[C@@H]3CC[C@H]4C[C@H](O)CC[C@]4(C)[C@H]3C(=O)C[C@]12C", "activity change, negative = cytotoxic": "14.6% (inactive)"},
      {"smiles": "CN1C(=S)CN=C(c2ccccc2)c2cc(Cl)ccc21", "activity change, negative = cytotoxic": "-7.71% (inactive)"},
      {"smiles": "O=c1[nH]c2ccccc2n1CCCN1CCC(n2c(=O)[nH]c3cc(Cl)ccc32)CC1", "Potency": "inactive"},
      {"smiles": "CC[N+](CC)(CC)CC", "activity change, negative = cytotoxic": "19.4% (inactive)"},
      {"smiles": "CC(C)CC(N(C)C)C1(c2ccc(Cl)cc2)CCC1", "note": "(stereo not given)", "Potency": "inactive"},
      {"smiles": "CCC1(C2=NCCN2)Cc2ccccc2O1", "note": "(stereo not given)", "activity change, negative = cytotoxic": "9.99% (inactive)"},
      {"smiles": "c1ccc(C2CC2)c(OCC2=NCCN2)c1", "activity change, negative = cytotoxic": "0.615% (inactive)"},
      {"smiles": "CN(C)[C@@H]1C(=O)C(C(N)=O)=C(O)[C@@]2(O)C(=O)C3=C(O)c4c(O)cccc4[C@@](C)(O)[C@H]3C[C@@H]12", "Potency": "inactive"}
    ]}
  ]
}
